The results in this text go back to ChEMBL document CHEMBL4513216, “Probing the Open Global Health Chemical Diversity Library for Multistage-Active Starting Points for Next-Generation Antimalarials” (ACS Infect Dis, 2020).

Screen size: about 69,000 compounds; about 8,600 (12%) showed an effect of 50% or more. Only a selection was taken, and strong results are over-represented in it overall.

For the experiment, the system named is Plasmodium berghei. Briefly: Screen against P. berghei liver stage (PbLuc), transformed with Luciferase, at 10uM. It is filed as functional, HepG2. Particulars: tested at 10 uM.
With `CCn1ncc2c1CCCC2NCc1cccc2c1OCCO2` (centres undefined), the INHIBITION is 18.6%.
For `Cc1nc(CN2CCCN(c3nccs3)CC2)no1`, the INHIBITION came to -63.3%.
As to `O=C(C1CCCCC1)N1CCC(n2nc(-c3ccco3)ccc2=O)CC1`, the INHIBITION was 40%.
As to `O=C(c1ccco1)N1CCC2(CCCN(c3ncc(F)cn3)C2)C1` (centres undefined), the INHIBITION is reported as 43%.
For `Cc1oc(C)c(C(=O)NCc2cccnc2)c1C` the value was -8.75%.
As to `O=C(N[C@@H]1CN(Cc2cccs2)[C@@H]2CCCO[C@@H]21)c1cscn1`, the INHIBITION was -17.1%.
For `CC(CS(C)(=O)=O)N(C(=O)CCc1ccc(Cl)s1)C1CC1` (centres undefined), the INHIBITION stood at 31.5%.
As for `COc1ccc(CN2CCC3(CC2)CCN(c2ncccn2)CC3)cc1`, the INHIBITION is recorded as 67.7%.
Regarding `COC(=O)CC(C)(C)CC(=O)N1CCC(C(F)(F)F)CC1`, the INHIBITION is 24.6%.
For the molecule `CCn1cc(CN2CCCN(C(=O)c3c(C)oc(C)c3C)CC2)cn1`, the INHIBITION is recorded as 15.6%.
Turning to `Cn1cnc2c1C(COCC1CCOCC1)CN(Cc1ccccn1)C2` (centres undefined), the INHIBITION is given as 36.9%.
For `COCCOc1ncccc1C(=O)N1CCCC(n2ccnc2C)C1` (centres undefined) the value was -19.9%; for `CCCOc1ccc(CC2=NC(C)(CO)CO2)cc1` (centres undefined), 58.3%; for `CC(=O)N1CCCN(C(=O)NCC2(c3cccs3)CCCC2)CC1`, 23.9%.
On to `c1nc(N2CCCCC2Cn2cncn2)c2sccc2n1` (centres undefined), for which the INHIBITION was 6.65%.
On to `COc1ccc(-n2cccn2)c(CN2CCOCC(CN(C)C)C2)c1` (centres undefined), for which the INHIBITION is given as 15.2%.
With `COc1cc(CNC2CCc3nc(C)nn3C2)cc2c1OCO2` (centres undefined), the INHIBITION is given as -43.6%.
For `COCCN(Cc1cnn(C)c1)CC1CCN(C(C)C)CC1` the value was 33.7%.
Take `Cc1cc(NC(=O)C(C)Cn2cc(Br)cn2)no1` (centres undefined): the INHIBITION amounted to 67.1%.
For the molecule `CC(C)COC(C)C(=O)NCc1ccc(Cn2ccnc2)cc1` (centres undefined), the INHIBITION stood at 58.3%.
Consider `CC(=O)NCc1ccc(-n2ccnc2C)nc1`, for which the INHIBITION was 57.6%.
In the case of `COc1ccc(C(C(=O)O)N2CCCN(C3CCCCC3)CC2)cn1` (centres undefined), the INHIBITION is recorded as 32.7%.
With `CC(C)N1[C@H](Cn2cncn2)C[C@@H]2CN(Cc3nccn3C)CC[C@@H]21`, the INHIBITION stood at 37.6%.
`Cc1ccc(CNC(=O)CN2C=Nc3ccccc3S2(=O)=O)s1`: the INHIBITION turned out to be 22.3%.
For `Cc1ccc(CS(=O)(=O)CC(=O)NCCCOC(C)C)cc1` the value was 15.6%; for `CN1CCCC(NC(=O)c2ccc(C(=O)c3cc[nH]c3)cc2)C1` (centres undefined), 44.2%; for `CCc1nc(C2CCCN(C(=O)CC3CCOCC3)C2)no1` (centres undefined), -2.19%.
For the molecule `CN(CC(=O)NC1CC1)S(=O)(=O)c1ccc(F)cc1Cl`, the INHIBITION amounted to -26.8%.
In the case of `CCOC1COC2(CCN(Cc3ccc(F)cc3)CC2)C1` (centres undefined), the INHIBITION is listed as -24.5%.
With `CC(=O)N1CCC(c2cncc(N3CCCCCC3)n2)CC1`, the INHIBITION worked out at 17.4%.
Take `CCN1Cc2c(C(=O)NC)ncn2-c2ccccc2S1(=O)=O`: the INHIBITION was found to be 45.1%.
For the molecule `CCS(=O)(=O)N1CCN(C(=O)NC(C)C)CC2(CNC(=O)C2)C1` (centres undefined), the INHIBITION turned out to be 3.25%.
On to `c1ccc(CN2CCc3ncnc(C4CC4)c3CC2)nc1`, for which the INHIBITION is recorded as 21.1%.
On to `CCc1c(C)nc2n(c1=O)CC(C(=O)NCc1cccs1)CS2` (centres undefined), for which the INHIBITION was 35.8%.
`COCC1CCN(C(=O)c2cc(O)nc(CC(C)C)c2)CC1`: the INHIBITION stood at 51.1%.
For `O=C(Cc1ccccc1)N1CCC2(CC1)CN(c1ncccn1)CCO2` the value was 50.9%; for `COc1ccc2cc(C(=O)NCCNc3ccc(C)nn3)[nH]c2c1`, -17.7%; for `CS(=O)(=O)N1CCOCC12CCN(c1nncs1)CC2`, 26.5%.
For `COc1cc2nc3n(c(=O)c2cc1OC)CCN(C(=O)C1CC1)CC3`, the INHIBITION is on record as 35.2%.
Regarding `COc1cccc2cc(CNCc3ccnc(N(C)C)c3)oc12`, the INHIBITION is on record as -4.94%.
For the molecule `CCc1cc(CNC(=O)N2CCN(c3nc(C)c(C)s3)CC2)on1`, the INHIBITION is given as 32.4%.
For `CCn1ncc2[nH]c(-c3ccc(OC)c(COC)c3)nc21` the value was -45.8%; for `Fc1ccccc1OCCc1cc(C2CCNC2)n[nH]1` (centres undefined), -14.1%; for `O=C(NCC1CCOC1)Nc1ccc(OCC(F)(F)F)nc1` (centres undefined), 23.2%.
Regarding `C=C(C)CN(CC)C(=O)CN(C)C1CCc2ccccc21` (centres undefined), the INHIBITION is reported as -2.725%.
With `O=C(CCC1CCCC1)N1CCCC(c2ncc3c(n2)CCNC3)C1` (centres undefined), the INHIBITION came to 58.1%.
For the molecule `Cc1cc(C2CCCN2C(=O)c2cnn(C)c2)on1` (centres undefined), the INHIBITION is listed as 0.8%.
For `CS(=O)(=O)N1CCN(c2cc(-n3cccc3)ncn2)CC1` the value was 38.3%.
`CC(C)Cc1nc(-c2ccnc(N3CCNCC3)n2)no1`: the INHIBITION was 31.2%.
Take `CN(CC(=O)NCC(F)(F)F)C(=O)c1ccc(C(=O)OC(C)(C)C)cc1`: the INHIBITION is reported as 63.7%.
With `O=C(c1cnco1)N1C[C@@H](O)[C@H](Oc2cccc(F)c2)C1`, the INHIBITION was found to be 5.11%.
Regarding `O=S(=O)(N1CCCC1)N1CCCCC1CCc1ccccc1` (centres undefined), the INHIBITION is recorded as 31.8%.
Turning to `O=C(NCCCn1cccn1)NCC(c1ccco1)N1CCCC1` (centres undefined), the INHIBITION turned out to be -49.5%.
For `Cn1nc(CN2CCCC2)c2c1CN(C(=O)c1cnccn1)CC2` the value was 43.4%.
